For experiment [1], the target named is Glucocorticoid receptor (Homo sapiens) (UniProt P04150). Briefly: ATG_GR_TRANS: Attagene TRANS-FACTORIAL HepG2 Assay for human Glucocorticoid Receptor (GR) (AID 2282978; active = hit-call score of the fitted dose curve at least 0.9, where 1 is the maximum;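 note: activators score as hits since higher reporter transcript over DMSO is fitted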). As to conditions: HepG2 Attagene TRANS GR reporter, mRNA transcription. An outline of the steps: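 HepG2 cells transiently transfected with GAL4-UAS reporter units and exogenous GR-Gal4 chimera, dosed 24 h. Reporter mRNA by RT-PCR, FAM labeling, HpaI digest and capillary electrophoresis; gain-of-signal fit versus DMSO.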
Glucocorticoid receptor (Homo sapiens), sequence (P04150 whole entry, looked up, the tested form may be a part): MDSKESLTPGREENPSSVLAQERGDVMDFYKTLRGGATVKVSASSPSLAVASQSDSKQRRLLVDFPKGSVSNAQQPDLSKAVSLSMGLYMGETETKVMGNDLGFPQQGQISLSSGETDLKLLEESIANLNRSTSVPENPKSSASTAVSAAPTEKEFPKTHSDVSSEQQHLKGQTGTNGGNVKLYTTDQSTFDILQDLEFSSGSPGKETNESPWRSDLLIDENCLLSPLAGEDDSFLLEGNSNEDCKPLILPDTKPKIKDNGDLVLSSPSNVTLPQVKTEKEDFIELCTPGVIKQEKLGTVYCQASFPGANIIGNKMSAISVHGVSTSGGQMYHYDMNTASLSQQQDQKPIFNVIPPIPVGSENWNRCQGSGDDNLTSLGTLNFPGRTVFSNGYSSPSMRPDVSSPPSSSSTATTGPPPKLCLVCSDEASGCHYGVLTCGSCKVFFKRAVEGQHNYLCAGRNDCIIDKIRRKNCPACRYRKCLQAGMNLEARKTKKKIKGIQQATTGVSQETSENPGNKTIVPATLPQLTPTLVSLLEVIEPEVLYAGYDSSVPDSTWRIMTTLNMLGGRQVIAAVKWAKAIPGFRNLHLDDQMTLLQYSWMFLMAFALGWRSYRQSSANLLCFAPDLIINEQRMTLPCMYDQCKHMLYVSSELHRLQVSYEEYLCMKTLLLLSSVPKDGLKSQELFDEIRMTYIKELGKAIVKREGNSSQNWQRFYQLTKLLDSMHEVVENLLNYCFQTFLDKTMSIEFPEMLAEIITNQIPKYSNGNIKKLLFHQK

In experiment [2] the target is Oxysterols receptor LXR-beta (Homo sapiens) (UniProt P55055). Briefly: ATG_LXRb_TRANS: Attagene TRANS-FACTORIAL HepG2 Assay for human Liver X Receptor beta (LXRb) (AID 2282981; active = hit-call score of the fitted dose curve at least 0.9, where 1 is the maximum). As to conditions: HepG2 Attagene TRANS GAL4-LXRb reporter, mRNA. An outline of the steps:
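Gain-of-signal mRNA reporter endpoint, DMSO as negative control. Transiently transfected HepG2 cells carrying the NR-Gal4 chimera and GAL4-UAS reporter units were treated 24 h; transcripts quantified by RT-PCR and capillary electrophoresis fluorescence.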

For experiment [3], the target named is Hepatocyte nuclear factor 4-alpha (Homo sapiens) (UniProt P41235). Kind of experiment: ATG_HNF4a_TRANS: Attagene TRANS-FACTORIAL HepG2 Assay for human Hepatocyte Nuclear Factor 4 alpha (HNF4a) (AID 2282982; active = hit-call score of the fitted dose curve at least 0.9, where 1 is the maximum). The settings on record: HepG2 HNF4a transactivation reporter, mRNA readout. An outline of the steps:
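Gain-of-signal mRNA induction, relative to DMSO vehicle, was read after 24 h compound treatment of HepG2 cells bearing transfected GAL4-UAS reporters. Detection used RT-PCR, 6-FAM primer extension and capillary electrophoresis.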

Experiment [4] in a line: ATG_M_06_TRANS: Attagene TRANS-FACTORIAL HepG2 Assay for M06 Transcription Factor (Internal Marker) (AID 2282983; active = hit-call score of the fitted dose curve at least 0.9, where 1 is the maximum). The settings on record: HepG2 Attagene TRANS M06 internal marker reporter. In short, it runs like this: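 Measured by capillary electrophoresis of fluorescently labelled RT-PCR products, this endpoint reflects reporter mRNA in HepG2 cells harbouring exogenous NR-GAL4 reporter constructs after 24 h exposure, with DMSO as baseline.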

A short description of experiment [5]: ATG_M_32_TRANS: Attagene TRANS-FACTORIAL HepG2 Assay for M32 Transcription Factor (Internal Marker) (AID 2282984; active = hit-call score of the fitted dose curve at least 0.9, where 1 is the maximum;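 note: transcript level of a background control reporter unit measured by RT-PCR and capillary electrophoresis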). As to conditions: HepG2 Attagene TRANS M32 internal marker reporter. In short, it runs like this:
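Capillary electrophoresis of 6-FAM-labelled reporter fragments gives the signal; data fitted for gain over DMSO negative control. Source: HepG2 cells bearing transient multiple reporter transcription units, 24 h exposure.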

For experiment [6], the target named is Nuclear receptor subfamily 4 group A member 2 (Homo sapiens) (UniProt P43354). Kind of experiment: ATG_NURR1_TRANS: Attagene TRANS-FACTORIAL HepG2 Assay for human Nuclear Receptor Related Protein 1 (NURR1) (AID 2282985; active = hit-call score of the fitted dose curve at least 0.9, where 1 is the maximum). The settings on record: HepG2 Attagene TRANS reporter, mRNA readout. An outline of the steps:
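HepG2 / transient MRTU transfection / 24 h compound exposure / RT-PCR + CE fluorescence of reporter mRNA / gain-of-signal vs DMSO.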

In experiment [7] the target is Transcriptional activator Myb (Homo sapiens) (UniProt P10242). Briefly: ATG_Myb_CIS: Attagene CIS-FACTORIAL HepG2 Assay for human Myeloblastosis (Myb) Proto-Oncogene Transcription Factor (AID 2282986). As to conditions: HepG2 Attagene CIS-FACTORIAL Myb reporter transcription; actives raise or lower the signal. In short, it runs like this:
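Transiently transfected HepG2 cells carrying a multiplexed cis-promoter reporter set report endogenous Myb activity after 24 h compound exposure. Reporter mRNA is read by RT-PCR with capillary electrophoresis of fluorescent products, fitted bidirectionally against DMSO.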

The target in experiment [8] is Nuclear respiratory factor 1 (Homo sapiens) (UniProt Q16656). Kind of experiment: ATG_NRF1_CIS: Attagene CIS-FACTORIAL HepG2 Assay for human Nuclear Respiratory Factor 1 (NRF1) Orphan Gene (AID 2282987). As to conditions: HepG2 NRF1 cis-element reporter, Attagene multiplex; actives raise or lower the signal. An outline of the steps: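 HepG2 cells transiently transfected with multiple cis-regulated reporter units, exposed 24 h. Reporter mRNAs measured by RT-PCR, fluorescent labelling, HpaI digestion and capillary electrophoresis; bidirectional fitting against DMSO.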
Nuclear respiratory factor 1 (Homo sapiens), sequence (Q16656 whole entry, looked up): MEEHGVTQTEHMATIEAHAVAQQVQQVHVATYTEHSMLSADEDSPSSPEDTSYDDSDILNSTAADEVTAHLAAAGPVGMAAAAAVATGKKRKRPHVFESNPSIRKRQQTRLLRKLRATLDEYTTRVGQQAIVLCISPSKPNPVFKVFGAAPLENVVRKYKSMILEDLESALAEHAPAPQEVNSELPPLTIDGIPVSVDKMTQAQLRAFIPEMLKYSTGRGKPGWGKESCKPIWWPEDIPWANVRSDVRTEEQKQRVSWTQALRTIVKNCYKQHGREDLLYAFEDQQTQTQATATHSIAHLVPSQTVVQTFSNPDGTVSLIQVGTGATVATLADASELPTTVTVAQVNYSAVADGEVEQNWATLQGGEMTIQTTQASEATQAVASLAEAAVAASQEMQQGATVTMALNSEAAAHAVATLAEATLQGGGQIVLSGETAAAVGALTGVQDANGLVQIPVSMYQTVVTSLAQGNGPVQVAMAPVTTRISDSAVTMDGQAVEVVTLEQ

A short description of experiment [9]: ATG_NFI_CIS: Attagene CIS-FACTORIAL HepG2 Assay for human Nuclear Factor I (NFI) (AID 2282989). As to conditions: HepG2 cis-regulatory reporter, NFI response element transcription; actives raise or lower the signal. An outline of the steps:
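Read-out: reporter mRNA via RT-PCR plus capillary electrophoresis with fluorescence detection. Transiently transfected HepG2 (endogenous TF activity on cis promoters), 24 h compound exposure; gain or loss of signal fitted against DMSO.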

Experiment [10] concerns the target Myc proto-oncogene protein (Homo sapiens) (UniProt P01106). Kind of experiment: ATG_Myc_CIS: Attagene CIS-FACTORIAL HepG2 Assay for human Myelocytomatosis (Myc) Proto-Oncogene Transcription Factor (AID 2282990). As to conditions: HepG2, Attagene cis-reporter transcription factor activity; actives raise or lower the signal. An outline of the steps: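 Read-out: fluorescent reporter mRNA fragments resolved by capillary electrophoresis after RT-PCR. Human HepG2 liver cells carried transfected cis-element reporter units and were dosed for 24 h. Gain or loss of signal fitted relative to DMSO baseline.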

Experiment [11] can be described thus: ATG_NF_kB_CIS: Attagene CIS-FACTORIAL HepG2 Assay for human Nuclear Factor Kappa B (NF-kB) (AID 2282991). As to conditions: HepG2 Attagene cis-factorial NF-kB reporter mRNA; actives raise or lower the signal. In short, it runs like this:
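HepG2 cells transfected with cis-promoter-driven reporter units, so endogenous transcription factor activity is measured. Reporter mRNA quantified 24 h after dosing by RT-PCR and capillary electrophoresis, with bidirectional fitting against DMSO.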

Experiment [12] is described as follows: ATG_NRF2_ARE_CIS: Attagene CIS-FACTORIAL HepG2 Assay for human Nuclear Factor Erythroid 2 Related Factor 2 (NFR2) response to Antioxidant Response Elements (ARE) (AID 2282992).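 For AC50: reporter mRNA level measured by RT-PCR and capillary electrophoresis fluorescence.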 As to conditions: HepG2 Attagene ARE/NRF2 reporter, transcription factor activity; actives raise or lower the signal. In short, it runs like this:
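Cis-factorial assay: transfected HepG2 reporter library, 24 h dosing, mRNA readout via RT-PCR/CE; DMSO-referenced bidirectional analysis.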

Experiment [13] can be described thus: ATG_Oct_MLP_CIS: Attagene CIS-FACTORIAL HepG2 Assay for human Octamer-Binding Transcription Factor (Oct) (AID 2282993). As to conditions: HepG2 Attagene cis-factorial Oct reporter, mRNA; actives raise or lower the signal. An outline of the steps:
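Read-out: reporter mRNA via RT-PCR plus capillary electrophoresis of 6-FAM-labelled fragments. Transiently transfected HepG2, 24 h exposure, endogenous TF activity on cis elements. Gain or loss of signal fitted relative to DMSO.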

Experiment [14] addresses Oxysterols receptor LXR-alpha (Homo sapiens) (UniProt Q13133). Kind of experiment: ATG_LXRa_TRANS: Attagene TRANS-FACTORIAL HepG2 Assay for human Liver X Receptor alpha (LXRa) (AID 2282980; active = hit-call score of the fitted dose curve at least 0.9, where 1 is the maximum). As to conditions: HepG2 Attagene TRANS reporter, LXRa transactivation. In short, it runs like this: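 Transient HepG2 transfectants, 24 h dosing, RT-PCR/CE mRNA reporter quantitation; gain-of-signal vs DMSO.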

In experiment [15] the target is Cellular tumor antigen p53 (Homo sapiens) (UniProt P04637). Kind of experiment: ATG_p53_CIS: Attagene CIS-FACTORIAL HepG2 Assay for human p53 Transcription Factor (AID 2282994). The settings on record: HepG2 p53 cis-element reporter, Attagene mRNA; actives raise or lower the signal. An outline of the steps: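 Using HepG2 hepatoma cells carrying cis-acting multiplexed reporters, mRNA induction is detected after a 24 h exposure. Gain- and loss-of-signal responses are fitted relative to DMSO-treated cells.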
Cellular tumor antigen p53 (Homo sapiens), sequence (P04637 whole entry, looked up): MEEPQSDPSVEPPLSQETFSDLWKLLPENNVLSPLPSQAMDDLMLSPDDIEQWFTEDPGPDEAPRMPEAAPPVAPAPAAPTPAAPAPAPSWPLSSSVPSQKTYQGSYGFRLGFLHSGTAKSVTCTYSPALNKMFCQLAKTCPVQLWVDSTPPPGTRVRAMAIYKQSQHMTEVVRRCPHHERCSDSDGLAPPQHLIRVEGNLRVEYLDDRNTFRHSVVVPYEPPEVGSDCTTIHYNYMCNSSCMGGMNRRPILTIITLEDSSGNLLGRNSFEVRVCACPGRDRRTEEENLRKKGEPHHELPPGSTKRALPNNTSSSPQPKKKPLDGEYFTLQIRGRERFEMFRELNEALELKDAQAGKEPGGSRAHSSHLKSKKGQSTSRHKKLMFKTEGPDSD

Experiment [16] in a line: BSK_3C_TissueFactor: BioMAP Diversity Plus: 3C Assay for Tissue Factor Biomarker Activity (AID 2282997). As to conditions: BioMAP 3C HUVEC, tissue factor biomarker readout; actives raise or lower the signal. An outline of the steps: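 Values derive from bidirectional curve fitting against DMSO of Tissue Factor ELISA signals, taken 24 h after dosing primary human umbilical vein endothelial cells.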

Experiment [17] can be described thus: BSK_3C_uPAR: BioMAP Diversity Plus: 3C Assay for Urokinase-type plasminogen activator receptor (uPAR) Biomarker Activity (AID 2282998). The settings on record: BioMAP 3C HUVEC, uPAR biomarker ELISA; actives raise or lower the signal. An outline of the steps: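 HUVEC primary cells; 24 h post-dose; uPAR by ELISA; gain or loss of signal fitted bidirectionally vs DMSO baseline.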
A general note: In an ELISA, binding on a coated surface is turned into a signal by an enzyme label.

Results filed as inconclusive are left out. The source made the active and inactive calls. Rule for the calls, unless noted: active = hit-call score of the fitted dose curve at least 0.9, where 1 is the maximum; inactive = score below 0.9.

Transcriptional activator Myb (Homo sapiens), sequence (P10242 whole entry, looked up): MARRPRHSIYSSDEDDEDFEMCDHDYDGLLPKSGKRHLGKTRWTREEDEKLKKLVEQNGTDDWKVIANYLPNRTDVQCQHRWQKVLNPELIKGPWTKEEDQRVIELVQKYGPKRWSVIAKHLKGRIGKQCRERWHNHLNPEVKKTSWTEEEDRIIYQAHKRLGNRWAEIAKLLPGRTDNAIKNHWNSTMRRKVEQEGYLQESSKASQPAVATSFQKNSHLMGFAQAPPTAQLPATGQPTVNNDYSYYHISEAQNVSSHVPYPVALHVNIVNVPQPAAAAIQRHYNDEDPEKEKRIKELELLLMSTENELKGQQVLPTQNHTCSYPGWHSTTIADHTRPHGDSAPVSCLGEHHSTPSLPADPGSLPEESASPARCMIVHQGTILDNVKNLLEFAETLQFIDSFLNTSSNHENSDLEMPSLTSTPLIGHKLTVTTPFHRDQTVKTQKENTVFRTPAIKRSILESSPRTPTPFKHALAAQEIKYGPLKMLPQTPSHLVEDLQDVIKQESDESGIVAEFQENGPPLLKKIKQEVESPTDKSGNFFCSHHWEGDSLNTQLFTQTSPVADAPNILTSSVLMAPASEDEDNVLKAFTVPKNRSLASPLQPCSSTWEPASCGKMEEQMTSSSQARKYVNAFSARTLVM
Hepatocyte nuclear factor 4-alpha (Homo sapiens), sequence (P41235 whole entry, looked up, the tested form may be a part): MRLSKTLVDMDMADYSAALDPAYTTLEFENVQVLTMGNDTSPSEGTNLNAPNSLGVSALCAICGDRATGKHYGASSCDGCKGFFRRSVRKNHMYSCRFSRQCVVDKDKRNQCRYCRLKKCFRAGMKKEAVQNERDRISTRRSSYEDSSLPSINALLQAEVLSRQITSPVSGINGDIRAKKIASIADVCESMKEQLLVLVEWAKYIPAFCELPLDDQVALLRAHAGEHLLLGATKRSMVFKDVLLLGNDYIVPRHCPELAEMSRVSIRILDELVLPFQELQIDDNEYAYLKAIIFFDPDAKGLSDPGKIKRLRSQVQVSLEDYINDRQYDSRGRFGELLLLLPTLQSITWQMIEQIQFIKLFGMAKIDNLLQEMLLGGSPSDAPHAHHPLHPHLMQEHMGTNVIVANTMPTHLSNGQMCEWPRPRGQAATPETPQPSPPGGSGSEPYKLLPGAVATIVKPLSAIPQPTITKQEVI
Oxysterols receptor LXR-alpha (Homo sapiens), sequence (Q13133 whole entry, looked up): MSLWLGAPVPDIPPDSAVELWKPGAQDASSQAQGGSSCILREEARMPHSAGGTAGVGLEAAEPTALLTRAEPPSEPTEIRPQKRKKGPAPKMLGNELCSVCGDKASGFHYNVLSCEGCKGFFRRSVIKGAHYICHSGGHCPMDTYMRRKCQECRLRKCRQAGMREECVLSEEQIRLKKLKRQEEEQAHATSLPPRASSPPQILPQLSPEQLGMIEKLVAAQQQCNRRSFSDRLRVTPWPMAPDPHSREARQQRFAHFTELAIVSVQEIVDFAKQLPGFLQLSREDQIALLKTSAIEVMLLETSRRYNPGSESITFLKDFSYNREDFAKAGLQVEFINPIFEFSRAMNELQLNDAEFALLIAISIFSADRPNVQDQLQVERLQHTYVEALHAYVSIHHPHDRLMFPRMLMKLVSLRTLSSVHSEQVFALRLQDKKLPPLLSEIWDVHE
Myc proto-oncogene protein (Homo sapiens), sequence (P01106 whole entry, looked up, the tested form may be a part): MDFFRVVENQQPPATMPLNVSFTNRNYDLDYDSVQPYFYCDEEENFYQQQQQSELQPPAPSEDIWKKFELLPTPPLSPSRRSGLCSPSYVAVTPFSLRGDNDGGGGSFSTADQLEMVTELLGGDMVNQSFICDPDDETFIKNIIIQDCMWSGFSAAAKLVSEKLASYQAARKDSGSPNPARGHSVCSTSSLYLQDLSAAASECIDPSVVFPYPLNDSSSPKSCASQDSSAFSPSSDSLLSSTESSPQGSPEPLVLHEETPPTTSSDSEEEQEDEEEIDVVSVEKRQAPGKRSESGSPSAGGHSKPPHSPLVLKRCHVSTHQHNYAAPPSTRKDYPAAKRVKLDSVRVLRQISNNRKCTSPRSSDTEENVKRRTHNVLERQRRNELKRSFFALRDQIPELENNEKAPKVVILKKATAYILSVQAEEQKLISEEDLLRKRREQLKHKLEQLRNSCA
Nuclear receptor subfamily 4 group A member 2 (Homo sapiens), sequence (P43354 whole entry, looked up): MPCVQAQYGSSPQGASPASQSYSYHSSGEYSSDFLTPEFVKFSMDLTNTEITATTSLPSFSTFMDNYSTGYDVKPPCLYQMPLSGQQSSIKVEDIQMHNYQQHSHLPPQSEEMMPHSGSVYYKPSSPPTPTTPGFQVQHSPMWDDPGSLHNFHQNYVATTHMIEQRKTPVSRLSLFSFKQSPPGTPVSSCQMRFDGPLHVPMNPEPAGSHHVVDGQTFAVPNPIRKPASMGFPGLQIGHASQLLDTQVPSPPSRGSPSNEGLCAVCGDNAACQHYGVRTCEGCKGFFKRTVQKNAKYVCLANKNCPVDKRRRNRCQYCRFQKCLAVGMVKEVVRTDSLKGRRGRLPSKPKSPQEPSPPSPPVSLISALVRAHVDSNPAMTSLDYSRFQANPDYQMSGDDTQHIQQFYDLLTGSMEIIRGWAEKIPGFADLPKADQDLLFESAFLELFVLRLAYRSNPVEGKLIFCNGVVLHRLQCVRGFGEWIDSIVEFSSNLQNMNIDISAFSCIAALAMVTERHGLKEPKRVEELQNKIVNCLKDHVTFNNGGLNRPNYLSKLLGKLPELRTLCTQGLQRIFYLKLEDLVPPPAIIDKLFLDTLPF
Oxysterols receptor LXR-beta (Homo sapiens), sequence (P55055 whole entry, looked up, the tested form may be a part): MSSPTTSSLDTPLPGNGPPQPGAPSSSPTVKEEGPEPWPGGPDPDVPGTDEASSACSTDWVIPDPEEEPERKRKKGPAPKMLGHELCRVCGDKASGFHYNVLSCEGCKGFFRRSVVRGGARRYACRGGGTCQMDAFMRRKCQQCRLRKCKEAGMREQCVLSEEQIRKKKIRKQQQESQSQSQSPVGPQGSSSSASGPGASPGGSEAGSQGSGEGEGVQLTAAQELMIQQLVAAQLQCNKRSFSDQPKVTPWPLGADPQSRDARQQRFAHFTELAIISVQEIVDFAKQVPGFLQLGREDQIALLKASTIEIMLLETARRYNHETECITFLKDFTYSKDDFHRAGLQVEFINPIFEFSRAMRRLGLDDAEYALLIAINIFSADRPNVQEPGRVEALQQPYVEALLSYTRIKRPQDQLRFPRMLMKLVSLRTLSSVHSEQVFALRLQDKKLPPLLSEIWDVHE

As to `O=c1cccc[nH]1`, the result in experiment [1], in experiment [2], in experiment [3], in experiment [4], in experiment [5] and in [6] was inactive. For the same compound, the compound was called inactive in [7], in experiment [8], in experiment [9], in experiment [10], in [11] and in [12]. Besides, in [13], the compound was called inactive.

Turning to `OCC1CCCO1` (stereo not given), the call in [1], in experiment [14], in experiment [2], in experiment [4], in experiment [5] and in experiment [7] was inactive. For the same compound, the compound was called inactive in experiment [8], in experiment [9], in experiment [10], in experiment [11], in [12] and in experiment [15].

On to `O=C(O)CCC(F)(F)C(F)(F)C(F)(F)C(F)(F)C(F)(F)C(F)(F)C(F)(F)F`, for which the result in experiment [1], in experiment [14], in experiment [5], in experiment [6], in experiment [7] and in [8] was inactive. Besides, the outcome in [9], in [10], in [11], in [13], in experiment [16] and in experiment [17] was inactive. Also, the AC50 (commonly the midpoint of the concentration-response curve, whichever way the signal moves) in [12] is 94.9 µM (active).

For `Cc1cnccn1`, the result in experiment [1], in experiment [14], in experiment [3], in [5], in experiment [7] and in experiment [8] was inactive. For the same compound, the call in experiment [9], in experiment [10], in [11], in experiment [12], in experiment [13] and in experiment [15] was inactive. The outcome in [16] and in [17] was inactive.

`CCN(CC)c1ccc2c(c1)Oc1cc(N(CC)CC)ccc1C21OC(=O)c2ccccc21`: the outcome in experiment [1], in [4], in experiment [5], in experiment [7], in [8] and in experiment [9] was inactive. For the same compound, the compound was classed as inactive in experiment [10], in experiment [11] and in [13]. Besides, the figures for the AC50 in experiment [12], in experiment [16] and in experiment [17] were 34.8 µM (active), 2.97 µM (active) and 11.2 µM (active), respectively.

For the compound `CCCC(=O)OCC(COC(=O)CCC)OC(=O)CCC`, the outcome in [1], in experiment [3], in experiment [4], in experiment [6], in experiment [7] and in [8] was inactive. The compound was called inactive in experiment [9], in experiment [10], in experiment [12] and in experiment [13]. Besides, in [11], the AC50 was 44.7 µM (active).
